The list is not random: actives were taken first. Their share in the collection is about 3.8%.
rRNA inh HTS – inhibitors of bacterial rRNA selective over humanized ribosomes. E. coli WT GFP vs humanized-ribosome RFP mutants, fluorescence, 24 h; hits give low values; DMSO median 0, no signal -100. GFP signal change (wild-type ribosome), % (concentration not given with the values). actives 1.6% (n = 350,000). AID 720706;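 active = significant combined selectivity score with lowered wild-type GFP, culture density cut under 30%, mutant RFP and density less affected; inactive = any of these conditions unmet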
ADAM17 inh – inhibitors of human ADAM17; P78536; recombinant ADAM17, EDANS/DABCYL FRET peptide cleavage; inhibition, % at 6.95 µM; actives 0.83% (n = 370,000); AID 720648;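 active = inhibition above the mean of compounds lying between control limits plus 3 SD, set per campaign, cut at about 8.5% in these data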;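 also: 0% = DMSO-only wells as the low control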
Target sequence (P78536 215-824 limits assumed): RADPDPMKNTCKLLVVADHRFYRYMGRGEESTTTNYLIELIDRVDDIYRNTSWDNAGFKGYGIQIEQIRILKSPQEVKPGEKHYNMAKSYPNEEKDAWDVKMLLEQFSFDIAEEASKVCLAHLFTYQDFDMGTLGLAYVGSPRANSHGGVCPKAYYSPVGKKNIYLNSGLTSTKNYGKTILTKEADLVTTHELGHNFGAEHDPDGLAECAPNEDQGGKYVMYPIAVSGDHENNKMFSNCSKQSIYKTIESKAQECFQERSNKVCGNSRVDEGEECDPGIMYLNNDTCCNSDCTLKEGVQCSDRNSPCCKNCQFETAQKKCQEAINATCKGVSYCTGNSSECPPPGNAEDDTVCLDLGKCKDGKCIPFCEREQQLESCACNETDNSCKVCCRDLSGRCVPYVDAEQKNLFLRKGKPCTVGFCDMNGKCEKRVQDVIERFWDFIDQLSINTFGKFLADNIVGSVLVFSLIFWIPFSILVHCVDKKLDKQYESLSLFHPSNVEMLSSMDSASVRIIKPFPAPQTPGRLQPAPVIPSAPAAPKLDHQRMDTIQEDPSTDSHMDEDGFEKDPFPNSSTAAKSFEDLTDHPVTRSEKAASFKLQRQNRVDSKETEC
FGF22 binding – shifts melting point of recombinant human FGF22. recombinant FGF22 thermal shift, SYPRO orange fluorescence; percent of sucrose octasulfate shift, DMSO zero. Q9HCT0. actives 1.5% (n = 340,000). activity (Tm shift, normalised), % at 9.99 µM;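 active = mean Tm shift, scaled 0 neutral to 100 positive control, at about 1.3% or above, every replicate too, limit read from the data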
ADAM10 inh – inhibits human ADAM10. O14672. inhibition, % at 7 µM. actives 0.62% (n = 370,000). AID 720582. recombinant ADAM10, EDANS/DABCYL FRET peptide cleavage, 3 h;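 active = inhibition above a per-campaign cutoff equal to the mean of compounds falling between control-based bounds plus 3 SD, cut at about 20% in these data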;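 also: 0% = DMSO wells while the 100% control is not disclosed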
proKLK7 act – activators of human kallikrein-7 zymogen; purified proKLK7, EDANS-DABCYL substrate fluorescence; 100% is mature enzyme control, 0% vehicle; activation, % at 7 µM; actives 0.9% (n = 370,000);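 active = activation above the mean of all tested compounds plus 3 SD, computed per campaign excluding outliers beyond control limits, cut at about 13% in these data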
proKLK7 act conf – proKLK7 activation, confirmation; activation, % at 7 µM; shares compounds with proKLK7 act; purified proKLK7, EDANS-DABCYL substrate fluorescence; scaled: vehicle 0, mature enzyme 100; AID 686949; actives 68% (n = 3,200);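 active = activation, as change over the incubation, above the mean of all tested compounds plus 3 SD, cut at about 13% in these data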
EDANS-DABCYL int – counter-screen for kallikrein-7 activators: EDANS-DABCYL optical interference; shares compounds with proKLK7 act; AID 686952; EDANS-DABCYL substrate fluorescence interference, no enzyme, 4 h; solvent 0%, active enzyme control 100%; actives 80% (n = 3,200); activation, % at 7 µM;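 active = activation above the all-compound mean plus 3 SD, ignoring values outside control-based bounds, cut at about 4.8% in these data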;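 also: value is the 4 h activation minus the activation read at time zero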
Starred values were filed as active, the others as inactive; i = inactive; · = not tested or not shown.

SMILES	rRNA inh HTS	ADAM17 inh	FGF22 binding	ADAM10 inh	proKLK7 act	proKLK7 act conf	EDANS-DABCYL int
O=C(Cc1nnc(NC(=O)c2ccccc2)s1)N/N=C/c1cccc(O)c1	-3	1	0	0	0	·	·
CCC(C)NC(=O)c1cc2cc3ccc(OC)cc3nc2o1 (stereo unspecified)	-16	i	0	i	40*	44*	63*
CCCc1cc2c(O)ccc(O)c2c(=O)o1	20	-186	0	i	36*	256*	268*
O=C(N[C@@H]1CC[C@H](CCn2cc(-c3ccccc3)nn2)O[C@@H]1CO)c1ccccc1F	-2	·	0	·	·	·	·
O=c1c2cc(N3CCOCC3)ccc2[nH]c(=S)n1CCN1CCCC1	·	-69	·	-194	80*	46*	54*
CCOC(=O)Cn1c(C(F)(F)F)nc2nc(Cl)c(Cl)nc21	12	-394	0	i	34*	8	7.1*
CO[C@H]1CN(C)C(=O)c2ccc(NC(=O)c3nc4ccccc4s3)cc2OC[C@@H](C)N(Cc2cncnc2)C[C@@H]1C	-9	·	0	·	·	·	·
O=C(O)C1CCC(CNCc2ccccc2Cl)CC1 (stereo unspecified)	18	0	0	5	0	·	·
CC(=O)OCC(=O)c1ccc2ccn(C(C)=O)c2c1	·	-122	·	-388	18*	32*	32*
O=S(=O)(c1cccc(F)c1)N1CCN(Cc2cccc(OCCO)c2)CC1	·	·	0	·	·	·	·
Cc1ccc(S(=O)(=O)Nc2cccc3c2O[C@@H](CN(C)S(=O)(=O)c2cccs2)[C@H](C)CN([C@@H](C)CO)C3=O)cc1	0	·	0	·	·	·	·
O=C(NCC1CCCO1)c1cc(-c2ccco2)nc2ccccc12 (stereo unspecified)	3	-165	·	-470	59*	67*	68*
Cc1ccc(NC(=O)c2c(C(F)(F)F)nn(C)c2SCc2ccc(Cl)cc2)cc1C	·	7	·	17	0	·	·
Cc1noc(C)c1NC(=O)Nc1ccc2c(c1)CC(=O)N([C@@H](C)CO)C[C@H](C)[C@H](CN(C)CC1CCCCC1)O2	-3	·	0	·	·	·	·
COC(=O)Cc1c(C)c2ccc(OC(=O)c3ccccc3)cc2oc1=O	·	i	·	i	422*	632*	512*
COc1ccc2sc(C)cc(=O)c2c1	5	-435	0	i	51*	37*	43*
COc1ccc(CN(C)C[C@H]2Oc3ccc(NC(=O)Cc4ccccc4)cc3C(=O)N([C@@H](C)CO)C[C@@H]2C)cc1	2	·	·	·	·	·	·
O=C(COc1ccc2c(c1)CCC2)NCc1cccc(Cl)c1	·	4	·	6	0	·	·
CC(=O)Nc1ccc2c(c1)CC(=O)N(C)C[C@H](C)[C@@H](CN(C)C(=O)NC(C)C)O2	1	·	·	·	·	·	·
N#Cc1cccc(-c2ccc3c(c2)[C@H]2[C@H](CCN2S(=O)(=O)c2ccccc2F)[C@@H](CO)N3)c1	-16	·	0	·	·	·	·
COC(=O)C[C@H]1C[C@H]2c3cc(NC(=O)Nc4ccc(OC)cc4)ccc3O[C@H]2[C@H](CO)O1	-5	·	0	·	·	·	·
O=C(NCCc1ccc(F)cc1)c1coc(=O)c(Br)c1	8	-188	0	-463	13*	30*	29*
CCc1cc2c(=O)c(-c3nc4ccccc4n3C)c(C)oc2c(CN(CC)CC)c1O	·	-126	·	-357	16*	11	11*
C[C@H]1CN([C@@H](C)CO)C(=O)c2cc(NS(=O)(=O)c3cccs3)ccc2O[C@H]1CN(C)CC1CCCCC1	0	·	0	·	·	·	·
O=C(C[C@H]1CC[C@H]2[C@@H](COC[C@@H](O)CN2Cc2ccccc2)O1)NCCCN1CCOCC1	2	·	0	·	·	·	·
